According to ChEMBL document CHEMBL3988442, “University of Dundee, Small-Polar-MMV Screening Library” (2021):
For some assays here: Results with a measured potency or affinity are listed apart.

Tests used:
Set-up in all cases: scale not given: direction of the effect not stated beside the values
[1] = target: Protein translocase subunit SecA (Escherichia coli (strain K12)) (UniProt P10408); assay: Assay to Identify E. coli SecA ATPase Inhibitors; format: functional; details: 30 µM
[2] = target: T1, Ubiquitin-activating enzyme e1, putative (Leishmania donovani (strain BPK282A1)) (UniProt E9BSI1); assay: Leishmania donovani Ubiquitin Activating Enzyme (LdE1); format: functional; details: 30 µM
T1 sequence (whole entry): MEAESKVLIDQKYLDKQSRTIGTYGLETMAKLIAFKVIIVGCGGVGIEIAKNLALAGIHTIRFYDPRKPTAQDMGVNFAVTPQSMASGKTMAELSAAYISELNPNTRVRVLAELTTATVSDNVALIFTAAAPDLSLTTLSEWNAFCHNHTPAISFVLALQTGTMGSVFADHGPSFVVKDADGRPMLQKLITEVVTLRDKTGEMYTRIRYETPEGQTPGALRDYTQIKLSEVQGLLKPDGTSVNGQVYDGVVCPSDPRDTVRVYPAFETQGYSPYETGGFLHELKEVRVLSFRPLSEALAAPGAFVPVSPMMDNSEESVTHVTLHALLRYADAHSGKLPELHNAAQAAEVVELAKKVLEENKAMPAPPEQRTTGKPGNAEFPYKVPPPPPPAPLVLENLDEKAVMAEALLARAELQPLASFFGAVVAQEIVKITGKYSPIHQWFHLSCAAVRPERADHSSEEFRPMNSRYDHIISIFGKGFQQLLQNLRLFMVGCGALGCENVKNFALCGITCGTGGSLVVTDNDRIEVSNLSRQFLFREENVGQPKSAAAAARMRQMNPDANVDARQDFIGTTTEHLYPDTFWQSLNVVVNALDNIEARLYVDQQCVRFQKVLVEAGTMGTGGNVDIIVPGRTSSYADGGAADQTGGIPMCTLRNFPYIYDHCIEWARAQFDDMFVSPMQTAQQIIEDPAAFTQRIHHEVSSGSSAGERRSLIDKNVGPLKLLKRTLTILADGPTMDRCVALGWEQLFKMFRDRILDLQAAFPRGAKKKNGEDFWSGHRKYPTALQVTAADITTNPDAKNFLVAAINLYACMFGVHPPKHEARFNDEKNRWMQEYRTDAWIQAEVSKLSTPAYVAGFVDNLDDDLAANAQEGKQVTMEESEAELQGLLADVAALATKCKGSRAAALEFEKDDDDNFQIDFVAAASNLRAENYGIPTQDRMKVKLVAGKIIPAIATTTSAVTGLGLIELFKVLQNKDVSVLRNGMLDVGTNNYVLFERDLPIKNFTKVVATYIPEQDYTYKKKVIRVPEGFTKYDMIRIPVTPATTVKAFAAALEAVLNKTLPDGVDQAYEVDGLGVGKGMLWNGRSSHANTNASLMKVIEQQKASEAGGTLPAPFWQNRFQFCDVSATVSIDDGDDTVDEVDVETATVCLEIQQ

[3] = target: AMP-activated protein kinase, AMPK (Homo sapiens) (UniProt P54646+O43741+P54619+Q9UGJ0+Q9Y478+Q13131+Q9UGI9); assay: AMP-dependent Kinase enzyme assay. An in vitro enzyme assay that detects ADP turnover that is directly proportional to AMPK activity. This uses naive AMPK that is activated during the assay with MK-8722; format: functional; details: 30 µM
[4] = target: Sialic acid-binding Ig-like lectin 9 (Homo sapiens) (UniProt Q9Y336); assay: Hs-Siglec9 ALPHAscreen SOP 20170721; details: 10 µM
Chain of Sialic acid-binding Ig-like lectin 9 (Homo sapiens) (Q9Y336 whole entry): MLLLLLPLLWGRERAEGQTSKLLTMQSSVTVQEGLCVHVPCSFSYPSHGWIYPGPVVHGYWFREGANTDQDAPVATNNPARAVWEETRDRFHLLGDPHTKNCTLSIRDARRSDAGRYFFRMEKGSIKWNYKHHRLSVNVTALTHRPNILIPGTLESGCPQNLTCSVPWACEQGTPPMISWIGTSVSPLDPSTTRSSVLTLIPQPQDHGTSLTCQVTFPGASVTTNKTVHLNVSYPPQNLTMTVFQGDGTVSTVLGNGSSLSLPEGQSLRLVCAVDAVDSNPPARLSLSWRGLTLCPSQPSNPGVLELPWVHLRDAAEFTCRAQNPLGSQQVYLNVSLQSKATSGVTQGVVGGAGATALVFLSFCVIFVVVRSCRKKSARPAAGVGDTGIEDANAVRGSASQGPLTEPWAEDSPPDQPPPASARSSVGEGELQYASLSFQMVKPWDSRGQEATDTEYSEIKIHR

Trypanosoma cruzi = assay: Trypanosoma cruzi phosphomannomutase and mannose-1-phosphate guanylyltransferase assay; format: functional; details: 10 µM
[5] = target: T2, Arginase-2, mitochondrial (Homo sapiens) (UniProt P78540); assay: in vitro enzyme assay to detect the production of urea directly proportional to the activity of Arginase II; format: functional; details: 33.3 µM; also: in the data most compounds retested in dose-response had high values
T2 sequence (whole entry): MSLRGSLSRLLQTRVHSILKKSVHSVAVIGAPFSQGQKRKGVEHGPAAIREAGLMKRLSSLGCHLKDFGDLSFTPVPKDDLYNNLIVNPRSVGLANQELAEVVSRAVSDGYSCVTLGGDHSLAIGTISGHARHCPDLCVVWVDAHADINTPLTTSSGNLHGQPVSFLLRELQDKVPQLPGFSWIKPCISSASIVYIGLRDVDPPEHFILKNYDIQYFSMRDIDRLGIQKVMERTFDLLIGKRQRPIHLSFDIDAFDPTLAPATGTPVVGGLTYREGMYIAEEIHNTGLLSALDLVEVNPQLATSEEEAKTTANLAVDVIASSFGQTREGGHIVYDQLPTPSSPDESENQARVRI

[6] = target: T3, Proteasome subunit beta (Trypanosoma cruzi) (UniProt O96673); assay: Trypanosoma cruzi proteasome chymotrypsin-like activity (TcProtChymo) assay.; also: in the data most compounds retested in dose-response had high values; format: functional; details: 9.37 µM
T3 sequence (whole entry): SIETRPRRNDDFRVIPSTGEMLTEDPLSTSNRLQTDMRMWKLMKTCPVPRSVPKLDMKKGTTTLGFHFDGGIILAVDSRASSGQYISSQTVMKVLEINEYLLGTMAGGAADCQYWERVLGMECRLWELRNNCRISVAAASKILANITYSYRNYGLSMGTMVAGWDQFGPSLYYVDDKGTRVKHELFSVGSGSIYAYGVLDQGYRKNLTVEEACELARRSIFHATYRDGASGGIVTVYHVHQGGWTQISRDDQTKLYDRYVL

Homo sapiens = organism: Homo sapiens; assay: To identify inhibition of the IFN signalling (Jak-Stat) pathway via expression of an eGFP reporter gene under the control of an IFN-stimulated response element (ISRE) containing MxA promoter.; format: functional; details: 30 µM
[7] = target: T4, Tyrosyl-tRNA synthetase, putative (Trypanosoma cruzi (strain CL Brener)) (UniProt Q4DSP6); assay: Trypanosoma cruzi tyrosyl tRNA synthetase (TcYRS) _High Tyrosine SOP; format: functional; details: 30 µM; also: in the data most compounds retested in dose-response had high values
T4 sequence (whole entry): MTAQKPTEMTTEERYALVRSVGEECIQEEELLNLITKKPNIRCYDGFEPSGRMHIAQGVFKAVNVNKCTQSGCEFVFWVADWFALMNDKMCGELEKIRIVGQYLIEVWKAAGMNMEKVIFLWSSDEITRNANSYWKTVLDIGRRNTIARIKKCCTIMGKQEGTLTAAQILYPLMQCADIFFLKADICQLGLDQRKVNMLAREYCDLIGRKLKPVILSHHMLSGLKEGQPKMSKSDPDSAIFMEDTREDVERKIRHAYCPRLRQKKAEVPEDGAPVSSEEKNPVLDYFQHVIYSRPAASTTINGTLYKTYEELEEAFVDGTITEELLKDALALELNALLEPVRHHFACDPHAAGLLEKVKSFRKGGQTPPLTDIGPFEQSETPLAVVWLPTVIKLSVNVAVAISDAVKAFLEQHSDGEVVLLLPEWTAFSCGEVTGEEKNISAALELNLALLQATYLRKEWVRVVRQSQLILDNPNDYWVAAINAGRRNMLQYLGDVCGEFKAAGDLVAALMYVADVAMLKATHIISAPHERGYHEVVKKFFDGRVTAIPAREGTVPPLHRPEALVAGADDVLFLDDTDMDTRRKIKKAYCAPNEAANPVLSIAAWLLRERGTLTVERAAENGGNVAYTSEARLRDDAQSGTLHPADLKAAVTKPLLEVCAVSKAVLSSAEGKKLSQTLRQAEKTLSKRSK

[8] = target: T4, Tyrosyl-tRNA synthetase, putative (Trypanosoma cruzi (strain CL Brener)); assay: Trypanosoma cruzi tyrosyl tRNA synthetase (TcYRS) SOP; format: functional; details: 30 µM
[9] = target: Chromo domain-containing protein 1 (Saccharomyces cerevisiae (strain ATCC 204508 / S288c) (Baker's yeast)) (UniProt P32657); assay: ScCHD-1 Enzyme Inhibition Assay; format: functional; details: 30 µM; also: in the data most compounds retested in dose-response had high values
Chain of Chromo domain-containing protein 1 (Saccharomyces cerevisiae (strain ATCC 204508 / S288c) (Baker's yeast)) (P32657 whole entry, the tested form may be a part): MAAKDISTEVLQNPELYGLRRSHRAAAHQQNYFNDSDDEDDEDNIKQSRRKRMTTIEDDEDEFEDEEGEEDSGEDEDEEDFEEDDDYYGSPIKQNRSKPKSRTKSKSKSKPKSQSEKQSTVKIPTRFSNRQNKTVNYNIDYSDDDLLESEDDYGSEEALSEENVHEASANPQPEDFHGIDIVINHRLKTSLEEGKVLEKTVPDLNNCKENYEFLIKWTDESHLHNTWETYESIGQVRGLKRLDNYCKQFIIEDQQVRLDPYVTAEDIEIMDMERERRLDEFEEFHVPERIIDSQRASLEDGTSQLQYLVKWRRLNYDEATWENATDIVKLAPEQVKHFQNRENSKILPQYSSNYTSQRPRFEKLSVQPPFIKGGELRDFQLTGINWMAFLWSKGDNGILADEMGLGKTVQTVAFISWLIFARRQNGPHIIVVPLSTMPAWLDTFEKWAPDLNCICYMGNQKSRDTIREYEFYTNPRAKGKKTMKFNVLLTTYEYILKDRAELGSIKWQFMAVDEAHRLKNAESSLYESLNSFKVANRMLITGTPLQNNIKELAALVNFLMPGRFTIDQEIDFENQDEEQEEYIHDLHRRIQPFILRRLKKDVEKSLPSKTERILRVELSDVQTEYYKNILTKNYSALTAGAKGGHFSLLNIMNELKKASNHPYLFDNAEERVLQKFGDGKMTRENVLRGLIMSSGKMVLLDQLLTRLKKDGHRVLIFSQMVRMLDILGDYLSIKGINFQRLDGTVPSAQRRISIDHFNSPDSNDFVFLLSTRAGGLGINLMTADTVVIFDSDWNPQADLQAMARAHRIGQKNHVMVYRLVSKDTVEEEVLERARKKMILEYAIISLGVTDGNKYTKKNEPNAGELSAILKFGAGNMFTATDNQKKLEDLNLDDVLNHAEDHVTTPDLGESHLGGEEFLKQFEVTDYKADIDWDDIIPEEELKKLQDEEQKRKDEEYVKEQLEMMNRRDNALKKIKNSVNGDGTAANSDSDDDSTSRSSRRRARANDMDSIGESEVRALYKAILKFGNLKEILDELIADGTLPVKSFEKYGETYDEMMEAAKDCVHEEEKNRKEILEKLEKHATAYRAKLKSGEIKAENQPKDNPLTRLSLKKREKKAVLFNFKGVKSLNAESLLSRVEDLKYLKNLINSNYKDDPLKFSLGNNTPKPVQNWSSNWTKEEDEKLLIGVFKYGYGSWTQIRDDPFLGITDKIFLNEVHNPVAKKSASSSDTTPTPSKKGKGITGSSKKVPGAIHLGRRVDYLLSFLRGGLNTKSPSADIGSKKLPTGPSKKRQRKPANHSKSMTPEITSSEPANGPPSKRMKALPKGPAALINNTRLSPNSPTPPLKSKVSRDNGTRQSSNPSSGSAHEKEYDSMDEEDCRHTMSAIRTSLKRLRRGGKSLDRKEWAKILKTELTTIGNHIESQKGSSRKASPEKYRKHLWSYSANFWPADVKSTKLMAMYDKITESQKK

Chain of Protein translocase subunit SecA (Escherichia coli (strain K12)) (P10408 whole entry): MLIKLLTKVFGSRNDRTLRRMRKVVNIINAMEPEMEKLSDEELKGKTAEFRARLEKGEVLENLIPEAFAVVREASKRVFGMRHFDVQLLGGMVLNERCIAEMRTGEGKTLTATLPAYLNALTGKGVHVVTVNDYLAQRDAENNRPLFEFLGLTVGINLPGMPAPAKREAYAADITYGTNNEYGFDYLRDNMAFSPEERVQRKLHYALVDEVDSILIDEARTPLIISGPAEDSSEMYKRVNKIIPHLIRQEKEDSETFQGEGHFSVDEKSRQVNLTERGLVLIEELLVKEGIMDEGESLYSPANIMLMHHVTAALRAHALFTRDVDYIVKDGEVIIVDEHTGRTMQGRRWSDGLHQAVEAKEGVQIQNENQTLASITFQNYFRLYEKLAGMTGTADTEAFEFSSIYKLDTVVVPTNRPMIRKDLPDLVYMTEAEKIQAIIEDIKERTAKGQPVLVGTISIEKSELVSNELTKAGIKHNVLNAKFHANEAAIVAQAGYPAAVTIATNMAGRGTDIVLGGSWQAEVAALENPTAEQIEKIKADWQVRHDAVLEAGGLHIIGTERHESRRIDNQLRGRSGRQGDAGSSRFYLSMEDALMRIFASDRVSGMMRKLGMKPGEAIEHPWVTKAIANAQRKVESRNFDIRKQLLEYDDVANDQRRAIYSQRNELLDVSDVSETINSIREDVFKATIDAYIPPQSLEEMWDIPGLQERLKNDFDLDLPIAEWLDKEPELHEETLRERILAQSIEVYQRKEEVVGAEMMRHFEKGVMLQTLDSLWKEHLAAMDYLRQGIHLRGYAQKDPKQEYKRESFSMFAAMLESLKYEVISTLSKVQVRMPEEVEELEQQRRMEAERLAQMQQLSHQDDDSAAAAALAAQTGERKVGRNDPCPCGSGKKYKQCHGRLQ

Compound | Percent Effect [1] | Percent Effect [2] | Percent Effect [3] | Percent Effect [4] | Percent Effect (Trypanosoma cruzi) | Percent Effect [5] | Percent Effect [6] | Percent Effect (Homo sapiens) | Percent Effect [7] | Percent Effect [8] | Percent Effect [9]
CC(Cn1cccn1)NC(=O)NCCc1cnn(C)c1 (stereo unspecified) | 1.95% | 2.53% | -9% | -14.8% | -9.91% | 0.38% | 10.7% | 24.5% | 5.42% | 8.86% | -3.48%
Cc1cnn(C2CCCN(C(=O)c3ccc(N(C)C)nn3)C2)c1 (stereo unspecified) | -3.44% | 15.6% | 1.44% | -3.44% | -5.62% | -2.85% | -1.01% | 33.7% | 4.85% | 12.2% | -8.48%
O=C(CSC1=NS(=O)(=O)c2cc(F)ccc2N1)c1ccc(Cl)cc1 | -1.43% | 0% | 2.41% | -0.28% | -5.42% | 4.52% | 6.44% | 11.1% | 4.23% | 11.5% | -7.8%
O=C(NCC1CCS(=O)(=O)C1)c1sccc1-c1ccc(F)cc1 (stereo unspecified) | -4.74% | -54% | -1.29% | 24.1% | 8.5% | 4.71% | 13.3% | 4.09% | 4.3% | 18.5% | 0.115%
Cc1cc(C)nc(N2CCN(C(=O)c3cc(Cl)c[nH]3)CC2)n1 | -3.35% | 8.22% | -2.54% | 4.32% | 0.595% | -3.99% | 17.2% | -6.92% | 10.4% | 16.1% | -1.43%
O=c1ccc(-c2ccccc2F)nn1CCN1CCCS1(=O)=O | -6.51% | 13.5% | -4.96% | 22.3% | 6.16% | 3.72% | 1.29% | -2.29% | 1.07% | 8.64% | -10.9%
O=C(NCC(O)c1ccc(F)c(F)c1)c1cccnc1OCC(F)(F)F (stereo unspecified) | -4.25% | 19.2% | 10.1% | 8.21% | 7.94% | -2% | 15.8% | 5.47% | 4.17% | 16.1% | -4.84%
CN1C(=O)C(c2ccccc2)CC12CCN(CCOCCO)CC2 (stereo unspecified) | 1.44% | 10.7% | -6.48% | 0.314% | -9.64% | 3.12% | 19.2% | 15.2% | 3.83% | -8.64% | -5.07%
Cc1noc(C2CCC3(CCN(C(=O)C4=CCCCC4)CC3)O2)n1 (stereo unspecified) | -7.11% | 10.8% | -5.86% | 30.2% | 3.42% | 3.23% | 8.67% | 3.52% | 8.6% | 16.1% | -7.09%
O=C([C@H]1C[C@H]2OCC[C@H]2N(C(=O)C2CCOCC2)C1)N1CCCCO1 | -5.69% | 13.3% | -3.93% | 1.16% | 1.93% | -50.4% | 2.73% | -17.9% | 9.38% | 22.5% | -6.17%
CC(C)C(Sc1nnnn1-c1ccccc1)C(=O)NCc1cccnc1 (stereo unspecified) | -3.59% | 7.79% | 1.33% | -5.13% | -8.05% | -1.42% | 13% | 17% | 4.85% | 9.76% | -8.86%
CN(Cc1ccc(N2CCCCC2)cc1)Cc1noc(C(C)(C)C)n1 | -2.34% | -13% | -0.29% | 2.11% | 0.492% | 0% | 13.8% | 9.08% | -2.15% | -6.17% | -1.32%
COc1ccsc1C(=O)N1CCCC(n2nc(C)nc2C)C1 (stereo unspecified) | 0.303% | 0% | -4.74% | -3.48% | -6.89% | 2.66% | -1.72% | 6.32% | 6.4% | 3.8% | 1.65%
Cc1cc(C)cc(OCCC(=O)N2CCOCC2c2ncon2)c1 (stereo unspecified) | -7.26% | 2.7% | -4.41% | 6.93% | -5.11% | -1.29% | -1.62% | 4.3% | 2.97% | 11% | 0.318%
Cc1cnc(CNc2c(F)cccc2-n2cccn2)o1 | 3.66% | 12.5% | -4.76% | 5.6% | -8.46% | 2.65% | 13.7% | 5.49% | 4.21% | 5.13% | 101%
CN1C(=O)CC(C(=O)O)C12CCN(Cc1ccc(Cl)cc1F)CC2 (stereo unspecified) | -2.86% | 10.7% | -8% | 3.22% | -0.487% | 2.6% | 10.1% | 10.2% | 6.01% | 21% | -6.2%
